The record followed here is PubChem BioAssay.

The target in assay [1] is Cell division control protein 42 homolog (Homo sapiens) (UniProt P60953). The assay is described as follows: activated mutant Cdc42 GTP-binding inhibitors, dose response, biochemical, multiplex bead flow cytometry, Bodipy-FL-GTP (AID 1333;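 active = fitted half-maximal concentration within the tested dose range, moderate curve steepness, a statistically real signal drop, and little compound fluorescence or tag-binding interference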). On the technique in general: In flow cytometry, cells or beads pass a laser one at a time.
Cell division control protein 42 homolog (Homo sapiens), sequence (P60953 whole entry, looked up): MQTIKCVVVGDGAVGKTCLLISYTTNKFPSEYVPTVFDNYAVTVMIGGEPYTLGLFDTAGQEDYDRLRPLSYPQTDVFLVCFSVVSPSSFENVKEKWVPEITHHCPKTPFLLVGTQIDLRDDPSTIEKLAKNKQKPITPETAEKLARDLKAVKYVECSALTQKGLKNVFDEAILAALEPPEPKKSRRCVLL
Assay [2] has the same target. Nature of the assay: wildtype Cdc42 GTP-binding inhibitors, dose response, biochemical, multiplex bead flow cytometry, Bodipy-FL-GTP (AID 1334;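 active = fitted half-maximal concentration within the tested range, moderate curve steepness, significant signal drop, and little compound fluorescence or bead-linkage interference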). Conditions: bead-based flow cytometry, Bodipy-FL-GTP binding to GST-Cdc42; at 100 µM (top of the series) unless noted.
Assay [3] deals with GTPase HRas (Homo sapiens) (UniProt P01112). Nature of the assay: inhibitors of GTP binding to wildtype Ras, dose response, biochemical, multiplex bead flow cytometry (AID 1335;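 active = fitted half-maximal concentration within 10 nM to 100 µM, steepness 0.5 to 2, significant signal drop, low assay interference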). Conditions: bead-based flow cytometry, Bodipy-GTP binding to GST-Ras; at 100 µM (top of the series) unless noted.
GTPase HRas (Homo sapiens), sequence (P01112 whole entry, looked up): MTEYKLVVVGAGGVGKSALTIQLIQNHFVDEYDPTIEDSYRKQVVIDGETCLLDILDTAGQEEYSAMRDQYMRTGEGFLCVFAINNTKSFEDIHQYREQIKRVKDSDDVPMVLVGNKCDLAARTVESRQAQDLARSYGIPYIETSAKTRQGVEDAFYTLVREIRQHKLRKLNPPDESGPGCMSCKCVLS
The test system of assay [4] is Ras-related protein Rab-7a (dog), GTP binding. The assay is described as follows: Rab7 GTP binding inhibitors, potency, dose response, biochemical, wildtype, multiplex bead flow cytometry (AID 1336; call rule not given here).
In assay [5] the target is GTPase HRas (Homo sapiens) (UniProt P01112). Nature of the assay: activated Ras mutant GTP binding inhibitors, dose response, biochemical, multiplex bead flow cytometry (AID 1341;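 active = dose-response curve with midpoint inside the tested range, moderate steepness, significant amplitude and little compound fluorescence or bead-attachment interference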;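 also: GST-tagged constitutively activated Ras mutant immobilized on beads and multiplexed with other GTPases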).
Assay [6] deals with Ras-related C3 botulinum toxin substrate 1 (Homo sapiens) (UniProt P63000). Nature of the assay: wildtype Rac1 GTP binding inhibitors, dose response, biochemical, multiplex bead flow cytometry (AID 1340;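 active = dose curve with midpoint inside tested range, moderate steepness, plateau gap beyond fit error, low compound glow and bead-link interference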). Conditions: GST-Rac1 beads, Bodipy-FL-GTP binding; at 100 µM (top of the series) unless noted.
A short description of assay [7]: RPL19A-GFP modulators, yeast TOR pathway, confirmation, cell-based, S. cerevisiae, flow cytometry, cherry picks, mother/daughter gates (AID 2270;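 active = GFP response below 50% of the DMSO control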). As to conditions: S. cerevisiae RPL19A-GFP strain, 3 h, at 10 µM, stronger effect = lower value, 100 = same GFP as DMSO wells.
Assay [8] in a line: LAP4-GFP expression modulators in yeast, confirmation, cell-based, cherry picks, flow cytometry, mother/daughter gates (AID 2271;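 active = GFP response above 150% of the DMSO control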;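 also: ratio of sample to DMSO plate mean so 100% equals DMSO level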). As to conditions: S. cerevisiae LAP4-GFP strain, 3 h, at 10 µM, stronger effect = higher value, 100 means same as DMSO control.
A short description of assay [9]: modulators of MEP2-GFP levels in yeast, confirmation, S. cerevisiae, flow cytometry GFP, cherry picks (AID 2272;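 active = GFP response above 150% of the DMSO control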;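 also: ratio of well signal to plate DMSO mean so 100% equals DMSO level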). Conditions: S. cerevisiae MEP2-GFP strain, 3 h, at 10 µM, stronger effect = higher value.
Assay [10] is described as follows: AGP1-GFP expression modulators, hit retest, confirmation, cell-based, flow cytometry, S. cerevisiae, cherry picks (AID 2273).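 Also: median GFP channel fluorescence over the whole cell population gate.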 Conditions: S. cerevisiae AGP1-GFP strain, 3 h, at 10 µM.
A short description of assay [11]: modulators of CIT2-GFP expression in yeast, confirmation, S. cerevisiae, GFP fusion, cherry picks, mother/daughter gates (AID 2274). Conditions: S. cerevisiae CIT2-GFP strain, flow cytometry, 3 h, at 10 µM, stronger effect = higher value.
[12] abbreviates: measured here: daughter cell gate.
[13] abbreviates: measured here: mother cell gate.
Setting [14] is: measured here: daughter cell gate response.
Setting [15] is: measured here: mother cell gate response.

For part of these data: Potency and affinity values are given separately. The source made the active and inactive calls.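 The calls were made as follows, unless noted: active = GFP response above 150% of the DMSO level; inconclusive = fewer than 70 events counted for a yeast strain; inactive = the rest.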

With `CCn1nc(C(=O)OCC(=O)c2cc(C)n(Cc3cccs3)c2C)c2ccccc2c1=O`, the result in [1], in assay [4] and in assay [5] was inactive. For the same compound, the fluorescence, percent of control (lower = inhibition) in assay [2] turned out to be 46.9%. The compound also had a GTP binding, percent of control in assay [3] of 64.2%.

As for `O=C(O)c1ccccc1NCc1ccccc1Cl`, the result in [1], in assay [4] and in assay [5] was inactive. The fluorescence, percent of control (lower = inhibition) in assay [2] amounted to 65.3%. The same compound returned a GTP binding, percent of control in assay [3] of 88.6%.

As for `COC(=O)n1c(=S)oc2cc(Cl)ccc21`, the outcome in assay [1], in assay [4] and in assay [5] was inactive. In assay [2], the fluorescence, percent of control (lower = inhibition) is 58.3%. The GTP binding, percent of control in assay [3] is 154%. Moreover, the GTP binding signal, raw median fluorescence (lower = inhibition) (MCF (arbitrary fluorescence units)) in assay [6] came to 170. The GFP response vs DMSO in [7] is 106% (inactive); in assay [7] (setting [12]) it was 93.9%; in assay [7] (setting [13]), 94.5%; in assay [9], 141% (inactive). The GFP response relative to DMSO is 126% (inactive) in assay [8], 105% in [8] (setting [14]) and 110% in [8] (setting [15]). Moreover, the GFP response, % of DMSO was 111% (inactive) in assay [10], 121% (inactive) in assay [11], 98.3% in assay [11] (setting [12]) and 100% in [11] (setting [13]).

Turning to `CN(C)c1ccc(/C=C/C(=O)c2cccc(Br)c2)cc1`, the outcome in assay [1], in [4] and in [5] was inactive. Further, in assay [2], the fluorescence, percent of control (lower = inhibition) was found to be 120%. Further, in [3], the GTP binding, percent of control was 213%. The compound also displayed a GTP binding signal, raw median fluorescence (lower = inhibition) (MCF (arbitrary fluorescence units)) in [6] of 225. The GFP response vs DMSO in [7] is 104% (inactive); in assay [7] (setting [12]) it was 105%; in [7] (setting [13]), 104%; in [9], 112% (inactive). Further, the GFP response relative to DMSO in assay [8] is 99.5% (inactive); in [8] (setting [14]) it was 97.5%; in [8] (setting [15]), 102%. The GFP response, % of DMSO is 94% (inactive) in assay [10], 98.8% (inactive) in assay [11], 97.4% in assay [11] (setting [12]) and 98.1% in assay [11] (setting [13]).

For `O=C(Nc1cccc(-c2nc3ncccc3o2)c1)c1sc2ccccc2c1Cl`, the result in assay [1], in assay [4] and in [5] was inactive. Also, the fluorescence, percent of control (lower = inhibition) in [2] is 88.9%. For the same compound, in [3], the GTP binding, percent of control worked out at 340%. For the same compound, in [6], the GTP binding signal, raw median fluorescence (lower = inhibition) (MCF (arbitrary fluorescence units)) amounted to 343.

Take `CC(C)(C)c1ccc(C(=O)CC(Sc2ccc(Cl)cc2)C(=O)O)cc1` (centres undefined): the compound was classed as inactive in assay [1], in assay [4] and in assay [5]. Also, the fluorescence, percent of control (lower = inhibition) in assay [2] was found to be 30.3%. The compound further registered a GTP binding, percent of control in assay [3] of 79.2%. The same compound yielded a GTP binding signal, raw median fluorescence (lower = inhibition) (MCF (arbitrary fluorescence units)) in assay [6] of 285. Further, the GFP response vs DMSO in assay [7] is 100% (inactive); in assay [7] (setting [12]), 97.1%; in assay [7] (setting [13]) it was 100%; in assay [9] it was 101% (inactive). Also, the results for the GFP response relative to DMSO in [8], in [8] (setting [14]) and in assay [8] (setting [15]) were 120% (inactive), 112% and 125%, respectively. Moreover, the GFP response, % of DMSO is 98.4% (inactive) in assay [10], 79.7% (inactive) in assay [11], 79.4% in [11] (setting [12]) and 77.8% in assay [11] (setting [13]).

Take `COC(=O)c1ccc2nc(Nc3nc4c(F)cc(F)cc4s3)sc2c1`: the result in assay [1], in [4] and in assay [5] was inactive. In addition, in assay [2], the fluorescence, percent of control (lower = inhibition) stood at 33.7%. The compound also yielded a GTP binding, percent of control in [3] of 85.9%. The GTP binding signal, raw median fluorescence (lower = inhibition) (MCF (arbitrary fluorescence units)) in [6] worked out at 286. Also, the GFP response vs DMSO in [7] was 98.2% (inactive); in [7] (setting [12]) it was 97.3%; in assay [7] (setting [13]), 98.3%; in assay [9] it was 101% (inactive). Besides, the GFP response relative to DMSO is 91.2% (inactive) in assay [8], 90.4% in assay [8] (setting [14]) and 93% in [8] (setting [15]). For the same compound, the GFP response, % of DMSO in [10] was 102% (inactive); in assay [11] it was 99.7% (inactive); in assay [11] (setting [12]), 98.4%; in assay [11] (setting [13]) it was 98.7%.
